High-throughput results: PubChem BioAssay, National Center for Advancing Translational Sciences (NCATS)
Rows were chosen to be rich in hits. Some 1.1% of all compounds tested hit in one or more screens of this group.
AmpC inh detg: qHTS Inhibitors of AmpC Beta-Lactamase (assay with detergent); AmpC hydrolysis of nitrocefin, absorbance 480 nm, 0.01% Triton; 370,000 tested, 0.041% active; P00811; Potency, µM (highest dose often 114 µM), inactives show top-dose activity change, negative = inhibition, most hits filed as inhibitors; AID 485294, 2010;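 note: 0% = no-compound wells and -100% = no-enzyme wells; nearly all actives have a fitted effect of over 25% in size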
Target sequence (P00811 whole entry, looked up): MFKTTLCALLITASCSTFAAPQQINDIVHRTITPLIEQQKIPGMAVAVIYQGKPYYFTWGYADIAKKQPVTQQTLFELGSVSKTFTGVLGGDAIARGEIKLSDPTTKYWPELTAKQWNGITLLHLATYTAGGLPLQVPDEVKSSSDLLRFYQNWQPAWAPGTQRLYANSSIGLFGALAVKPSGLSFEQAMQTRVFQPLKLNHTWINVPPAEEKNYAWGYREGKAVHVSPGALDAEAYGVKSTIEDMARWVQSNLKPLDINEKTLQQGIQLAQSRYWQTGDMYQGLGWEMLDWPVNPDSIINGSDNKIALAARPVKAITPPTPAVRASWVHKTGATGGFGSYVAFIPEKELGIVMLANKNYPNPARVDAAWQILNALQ
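AmpC (5.3 nM in the dispensed reagent) in 20 mM phosphate pH 7.0 with 0.01% (detergent screen) or 0.0001% Triton X-100 was preincubated with compounds for 15 min at room temperature. Nitrocefin was then added from an 800 uM solution, and hydrolysis was followed at 480 nm.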
SARS PLpro yeast: qHTS of Yeast-based Assay for SARS-CoV PLP; S. cerevisiae expressing SARS-CoV PLpro, growth rescue; Potency, µM (top dose mostly 32.9 µM), without a hit: at the top dose activity, positive = growth rescue, actives largely listed as activators; 330,000 tested, 0.19% active; AID 485353, 2010; calls by dose curve; note: 0% is about no effect; nearly all actives have a fitted effect of over 55% in size
AmpC no deterg: qHTS Inhibitors of AmpC Beta-Lactamase (assay without detergent); P00811; AmpC nitrocefin hydrolysis, absorbance 480 nm, 0.0001% Triton; Potency, µM (top dose mostly 57.1 µM), inactives show at the top dose activity change, negative = inhibition, usual class: inhibitors; 330,000 tested, 0.52% active; AID 485341, 2010;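 note: plate controls were no compound for no effect and no enzyme for full effect; nearly all actives have a fitted effect of over 20% in size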
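AmpC (5.3 nM in the dispensed reagent) in 20 mM phosphate pH 7.0 with 0.01% (detergent screen) or 0.0001% Triton X-100 was preincubated with compounds for 15 min at room temperature. Nitrocefin was then added from an 800 uM solution, and hydrolysis was followed at 480 nm.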
FBPA Giardia inh: qHTS Assay for Inhibitors of Fructose-1,6-bisphosphate Aldolase from Giardia Lamblia. Potency, µM (highest dose often 59.6 µM), for inactives: top-dose activity, negative = inhibition, hits mostly inhibitors. purified Giardia FBPA. A8B2U2. 290,000 tested, 0.71% active; note: % is set by controls: 0 for no effect and ±100 for the full control effect; nearly all actives have a fitted effect of over 55% in size
Target sequence (A8B2U2 whole entry, looked up): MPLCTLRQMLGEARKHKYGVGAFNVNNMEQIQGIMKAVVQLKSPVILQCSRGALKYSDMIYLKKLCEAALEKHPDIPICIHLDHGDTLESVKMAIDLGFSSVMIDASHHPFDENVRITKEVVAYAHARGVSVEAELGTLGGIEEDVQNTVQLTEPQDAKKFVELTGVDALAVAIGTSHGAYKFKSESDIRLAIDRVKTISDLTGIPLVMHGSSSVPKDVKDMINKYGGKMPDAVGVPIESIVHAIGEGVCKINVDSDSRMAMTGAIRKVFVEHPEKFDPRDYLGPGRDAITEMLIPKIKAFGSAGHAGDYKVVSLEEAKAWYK
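40 nM FBPA preincubated 10 min at RT with compound (up to 57.5 uM final), then substrate plus GAPDH/TPI/NAD/arsenate coupling and diaphorase/resazurin added. Fluorescence read after 20 min at RT, 525/598 nm.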
Numbers without * were called inactive; ? = inconclusive; nt = no result given; ! = repeats disagree; [ ] = another dose, or the depositor's remark. Unless noted, calls come from the whole dose curve; as a rule, active = well fitted curve in the direction sought with a large enough effect; inconclusive = small, poorly fitted or top-dose-only effect, or another doubt; inactive = no such curve, though single readings can be large; an effect the other way counts as inactive or inconclusive. Potency is the fitted concentration of half-maximal effect.

SMILES | AmpC inh detg | SARS PLpro yeast | AmpC no deterg | FBPA Giardia inh
N#CC1=C2SCN(c3ccccc3)CN2C(=O)CC1c1ccccc1Cl (configuration not stated) | -13% | 3% | -43% | ?
O=C(Nc1ccc(Br)cc1F)c1ccc2nc(CCc3ccccc3)oc2c1 | -4% | nt | nt | nt
S=c1[nH]nc(-c2ccc(Cl)cc2)n1/N=C/C=C/c1ccco1 | -6% | -2% | 16µM* | -1%
CCN(C(=S)Nc1cc(S(=O)(=O)N2CCOCC2)ccc1Cl)c1cccc2ccccc12 | -5% | -5% | -43% | 7.1µM*
CCCc1cc(=O)[nH]c2nnc(SCC(=O)NC3CCCC3)n12 | ? | -1% | 18µM* | nt
O=C(OCCCOc1ccc(F)cc1)c1ccc(O)cc1O | -6% | -11% | 3.2µM* | nt
O=C(/C=C/c1ccc(O)c(O)c1)c1ccc(O)cc1O | nt | nt | nt | -12%
COc1ccccc1/C=N/NC(=O)CC(=O)NCc1ccccc1 | 3% | -3% | -16% | 18µM*
O=C(Nc1ccccc1C(=O)Nc1ccccc1)c1ccco1 | -10% | -1% | -35% | 9%
O=C(/C=C/c1ccccc1)c1cc(Br)ccc(=O)c1O | ? | 22µM* | -48% | -18%
O=C(NCc1cccnc1)C1c2ccccc2C(=O)N1C1CCCC1 (configuration not stated) | ? | 3% | 20µM* | 4%
CCCCOC(=O)C1[C@H]2C(=O)N(c3ccccc3CC)C[C@]23C=C[C@H]1O3 (some centres not stated) | -17% | -2% | 23% | 2%
COc1cccc(Nc2ccc3cc(S(=O)(=O)N4CCC(C)CC4)ccc3n2)c1 | 1% | nt | nt | nt
O=C(CCc1c[nH]c2ccccc12)N=Nc1c(O)[nH]c2ccccc12 | -6% | 0% | 32µM* | 1%
O=C(COC(=O)CSc1ccc([N+](=O)[O-])cc1)NC1CCCCCCC1 | ? | -17% | 32µM* | nt
COc1ccc(C(=O)c2ccccc2)cc1 | -4% | -1% | -19% | -2%
COc1ccc(C(=O)NC(NC(=S)Nc2ccc(S(N)(=O)=O)cc2)C(Cl)(Cl)Cl)cc1 (configuration not stated) | 0% | 7% | 8.9µM* | 1%
CN(C)S(=O)(=O)c1cccc(NC(=S)Nc2cccc3cnccc23)c1 | -7% | -1% | -27% | 2.5µM*
CCOC(=O)c1[nH]c2ccc(OC)cc2c1NC(=O)c1nonc1C | ? | 4% | -11% | 0%
C[C@](N)(Cc1ccc(O)c(O)c1)C(=O)O | ? | 3% | ? | 18µM*!
COc1cc(/C=N/NC(=O)C(=O)/C=C2\NC3(CCCC3)Cc3ccccc32)ccc1O | -15% | -10% | -40% | -3%
CCc1ccccc1N1CSC2=C(C#N)C(c3cc(OC)c(OC)cc3OC)CC(=O)N2C1 (configuration not stated) | -2% | -1% | 17% | 4.5µM*
CCN(Cc1ccncc1)Cc1c(O)ccc2cc(Br)ccc12 | -4% | 2% | -56% | 8.9µM*
O=C(c1cc2c(s1)CCCC2)N1CCN(Cc2ccc3c(c2)OCO3)CC1 | ? | -12% | 159% | -12%
O=C(NCCCN1CCCC1=O)c1cc2nc(-c3ccco3)cc(C(F)(F)F)n2n1 | -4% | 22µM* | 0% | 6%
SMILES | AmpC inh detg | SARS PLpro yeast | AmpC no deterg | FBPA Giardia inh
CC(C)C[C@H](NC(=O)[C@H](Cc1ccccc1)NC(=O)CNC(=O)[C@H](CCC(=O)O)NC(=O)[C@H](CCCNC(=N)N)NC(=O)[C@H](C)NC(=O)[C@H](C)NC(=O)[C@@H](N)CC(=O)O)C(=O)N[C@@H](CC(=O)O)C(=O)N[C@H](C(=O)N[C@@H](CC(C)C)C(=O)N[C@H](C(=O)N[C@H](C(=O)N[C@@H](CC(C)C)C(=O)N[C@@H](Cc1cnc[nH]1)C(=O)N[C@@H](CCCNC(=N)N)C(=O)N[C@@H](C)C(=O)NCC(=O)N[C@@H](C)C(=O)N[C@@H](CCCNC(=N)N)C(=O)O)C(C)C)C(C)C)[C@@H](C)O | nt | nt | nt | -1%
Cc1nn(-c2ccccc2)c2c1N(CCCC(=O)NCc1ccc(OC(C)C)cc1)C(=O)CS2 | 4% | nt | nt | nt
Cc1ccc(Nc2sc(C(=O)c3ccccc3)c(N)c2S(=O)(=O)c2ccccc2)c(C)c1 | 18% | nt | nt | nt
CCCCOc1ccc(OC(=O)c2sc3ncn(Cc4cccc(F)c4)c(=O)c3c2C)cc1 | 5% | nt | nt | nt
Cc1cccc(CN2CC34CCC(CC3S2(=O)=O)O4)c1 (configuration not stated) | nt | nt | nt | 11%
O=C(Cn1ccc2cc(S(=O)(=O)N3CCCCC3)ccc21)NCc1ccccc1F | -3% | ? | 20µM* | nt
COc1ccccc1NC(=O)N1CC=C(c2c[nH]c3ccccc23)CC1 | 8% | nt | nt | nt
O=C(Nc1nc(-c2ccco2)c(-c2ccco2)s1)C1CCC1 | ? | -11% | 32µM* | -16%
CCOC(=O)c1cccc(NC(=O)N2CC(CC)Sc3ccccc32)c1 (configuration not stated) | 18% | nt | nt | nt
NC(=S)N/N=C/c1cccc(/C=N/NC(N)=S)c1 | -7% | 0% | -36% | ?
Cc1cc(C)n2nc(S(=O)(=O)N(C)Cc3ccccc3)nc2n1 | ? | 0% | -10% | 10%
Oc1ccc(/C=N/NC(=S)Nc2cccnc2)c(O)c1 | -13% | ? | -29% | -5%
CCSc1ccc2nnc(-c3ccc(F)cc3)n2n1 | 3% | -9% | 0.4µM* | 1%
CCOCCCNC(=S)N1C2CCC1CC(NC(=O)NC1CCCCC1)C2 (configuration not stated) | -2% | 0% | 0.32µM* | 0%
Cc1cccc(N=C2NC(=O)/C(=C/C=C/c3ccco3)S2)c1 | -14% | -14% | 28µM* | -12%
CN1c2ccccc2C(C)(C)C12C=Nc1c(ccc3ccccc13)O2 (configuration not stated) | ? | -9% | 25µM* | 11µM*
COc1ccc(CN(C)S(=O)(=O)c2nnc(NC(=O)c3ccccc3OC)s2)cc1OC | -6% | -1% | 20% | -17%
O=C(O)c1ccccc1C(=O)c1ccc(-c2ccccc2)cc1 | -8% | 2% | -15% | 9%
COc1ccc(-c2nc3ccc(NS(=O)(=O)c4ccc(Cl)cc4)cc3o2)cc1 | 21% | nt | nt | nt
Cc1c(Cl)cccc1N1C(N)=C(C#N)C(c2cc(CN3CCOCC3)cs2)C2=C1CCCC2=O (configuration not stated) | -1% | nt | nt | nt
Nc1ccc(S(=O)(=O)N2CCCC2C(=O)O)cc1 (configuration not stated) | 1% | -1% | -11% | -8%
CCOc1ccc(N(C(C)C(=O)NN=C2CCCCCCC2)S(C)(=O)=O)cc1 (configuration not stated) | 1% | 1% | 3% | 3%
Nc1c(N(CCC2=CCCCC2)C(=O)CCCOc2ccccc2)c(=O)[nH]c(=O)n1Cc1ccccc1 | ? | -4% | 14µM* | nt
COc1cc(NC(=O)Cn2nnnc2-c2ccccc2F)cc(OC)c1OC | 15% | nt | nt | nt
CCOc1ccc2nc(N3CCCC(C(=O)NCCCN4CCOCC4)C3)sc2c1 (configuration not stated) | ? | -1% | 3.2µM* | -3%
O=C(N/N=C/c1c[nH]c2ccccc12)c1ccc(Br)cc1 | -11% | -8% | 20µM* | -1%
